D1 ag = activates the human D1 dopamine receptor; activation, % at 2 µM; HEK293 T-REx D1 cells, calcium flux, agonist mode; hit rate 1% among 360,000; in the data active = activation above about 30%
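Agonism was scored from calcium flux recorded over 180 s (1 read/s) after pintool compound addition, following a 10-cycle baseline. Cells were inducible force-coupled HEK293 TREx D1, plated overnight at 30 C and loaded with no-wash calcium dye.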
D1 antag = human D1 dopamine receptor antagonism. P21728. activity change, negative = inhibition, % at 10 µM. hit rate 3.2% among 360,000. HEK293 TREx D1 cells, calcium flux, dopamine EC80; hits give low values; in the data active = activity change below about -30%
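Antagonism measured as reduced calcium response to an EC80 dopamine addition following 180 s compound pre-read; cells were inducible HEK293 Trex D1 plated overnight at 30 C, read kinetically at 1 cycle/sec.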
D1 PAM = potentiators of human D1 dopamine receptor. P21728. HEK293 TREx D1 cells, calcium flux, dopamine EC20 potentiation. potentiation, % at 10 µM. hit rate 0.036% among 360,000. AID 504651; in the data active = potentiation above about 30%
D3 antag = antagonists of human D3 dopamine receptor; P35462; D3R cells, DiscoveRx beta-arrestin luminescence, antagonist mode; hits give low values; max response, negative = inhibition, %; hit rate 2.5% among 360,000; AID 652054; in the data active = max response below about -50%
Target sequence (P35462 whole entry, looked up): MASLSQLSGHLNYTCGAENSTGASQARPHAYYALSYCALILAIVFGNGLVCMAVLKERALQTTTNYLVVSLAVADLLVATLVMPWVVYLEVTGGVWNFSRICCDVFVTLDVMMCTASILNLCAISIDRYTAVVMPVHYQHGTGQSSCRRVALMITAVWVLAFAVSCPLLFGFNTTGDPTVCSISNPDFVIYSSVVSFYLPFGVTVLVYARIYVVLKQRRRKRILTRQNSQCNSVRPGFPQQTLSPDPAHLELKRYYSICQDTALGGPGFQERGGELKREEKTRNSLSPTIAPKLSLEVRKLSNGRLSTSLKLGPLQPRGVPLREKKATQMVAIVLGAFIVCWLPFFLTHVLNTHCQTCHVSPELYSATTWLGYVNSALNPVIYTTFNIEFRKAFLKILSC
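Cells plated overnight at 1500 cells/well, then exposed to library compounds with dopamine controls for 90 minutes at 37 degrees C. DiscoveRx reagent added for 30–60 minutes at room temperature; luminescence read, quantitative HTS format.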
D3 ag = activates the human D3 dopamine receptor. hit rate 0.58% among 410,000. AID 652048. D3R DiscoveRx beta-arrestin cells, luminescence, 90 min. max activation, %; in the data active = max activation above about 30%
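Agonist-mode cell screen: cells plated at 1500/well and incubated overnight at 37 °C, then exposed to library compounds for 90 min at 37 °C. Detection reagent was added for 30–60 min at room temperature, and luminescence was read.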
Hits are given with their value; – = inactive; ? = inconclusive; · = no result given. An excerpt weighted towards active compounds, which were near 6% of everything screened.

SMILES | D1 ag | D1 antag | D1 PAM | D3 antag | D3 ag
O=C(Oc1ccc(-c2ccccc2)cc1)N1CCOCC1 | – | -32 | – | – | –
COc1ccc(C2=Nc3ccc(OC(F)(F)F)cc3NC(c3cccnc3)=N2)cc1 | – | – | – | · | 36
COC(=O)c1ccc(N(CC(=O)NC2CCCC2)C(=O)CNC(=O)c2cccs2)cc1 | – | – | 30 | – | –
CC(C)CNC(=O)c1ccccc1NC(=O)c1ccc(CSc2ccccc2)cc1 | 32 | – | – | – | –
COc1ccc(NC(=O)CN2CCN(Cc3ccccc3)S2(=O)=O)c(OC)c1 | – | – | – | · | –
CCN(CC)c1ccc2cc(-c3nc(-c4ccc(Cl)cc4Cl)cs3)c(=O)oc2c1 | 119 | – | – | · | –
Cc1ccc(C)c(NC(=S)Nc2cccnc2)c1 | – | – | – | – | –
COc1ccc(CC2(C)OC(c3ccccc3)=NN2C(C)=O)cc1 (stereo unspecified) | – | -42.5 | – | – | –
O=C(CSc1ncnc2sccc12)Nc1ccccc1F | – | – | – | – | –
CCOC(=O)C1=C(C)N=c2s/c(=C/c3cccc([N+](=O)[O-])c3O)c(=O)n2C1c1ccc(OC)cc1OC (stereo unspecified) | – | – | – | -55 | –
C#Cc1cccc(N2C(=O)C3C4C=CC(C3C2=O)C2C(=O)N(c3cccc(C#C)c3)C(=O)C42)c1 (stereo unspecified) | · | · | · | – | –
CNc1ccc2c3c(cccc13)C(=O)N(C)C2=O | 338 | -38 | – | – | –
O=C(CSc1nc2ncccc2o1)Nc1ccc(Cl)cc1F | – | – | – | · | –
Cc1ccc(C2C3=C(CC(C)(C)CC3=O)Nc3onc(C)c32)cc1 (stereo unspecified) | – | – | – | ? | –
Cc1ccc(C(=O)NC(=S)N(C)C2CCCCC2)cc1 | – | -41 | – | – | –
O=C(CN1CCN(Cc2ccccc2)CC1)c1ccccc1 | – | – | – | – | –
Cc1ccc(S(=O)(=O)NC(CC(C)C)C(=O)NCC(c2ccco2)N2CCCCC2)cc1 (stereo unspecified) | – | – | – | -79 | –
COCCCN1CCN(C2Cc3ccccc3Sc3ccc(Cl)cc32)CC1 (stereo unspecified) | – | -85.5 | – | -96.5 | –
CCOCCCN1C(=O)CN(C2CCCCC2)C(=O)C1c1ccc(OC)c(OC)c1 (stereo unspecified) | – | – | – | – | –
CCCNC(=O)C1(C)CCCN(C(=O)c2ccc3c(c2)CCO3)C1 (stereo unspecified) | · | · | · | – | –
COc1cccc(-c2cnc3cccnn23)c1 | · | · | · | – | –
c1nc(N2CCCC2)c2[nH]cnc2n1 | – | – | – | – | –
CCc1ccccc1NC(=O)c1nc2nc(C)cc(C(F)F)n2n1 | – | – | – | · | –
NC(=Nc1ccc(Br)cc1)c1ccccc1 | 45 | -39 | – | – | –
COc1ccccc1/C=C/C(=O)OC(C)CN1CCOCC1 (stereo unspecified) | – | – | – | -83 | –
SMILES | D1 ag | D1 antag | D1 PAM | D3 antag | D3 ag
Cn1c(=O)c2c(-c3ccccc3Br)n(CCc3ccccc3)cc2n(C)c1=O | – | – | – | · | –
CN1CCN(c2nc3c(S(=O)(=O)c4ccccc4)nnn3c3ccsc23)CC1 | – | – | – | · | –
COc1ccc(-c2n[nH]nc2C2=CC(=O)CC(C)(C)C2)cc1 | · | · | · | – | –
C[C@@H]1CN([C@H](C)CO)C(=O)c2cc(C#CC3CCCCC3)cnc2O[C@H]1CN(C)Cc1cccnc1 | · | · | · | – | –
CCn1nc(C)c(Br)c1-c1nc(-c2ccc(C)cc2)no1 | – | – | – | – | 35
CCC1CCCCN1C(=O)Cn1c(=O)n(-c2ccc(Cl)c(Cl)c2)c(=O)c2c(C)c(C(=O)N(C)C)sc21 (stereo unspecified) | – | -34 | – | · | –
COc1ccccc1CCNC(C)CCc1ccc(O)cc1 (stereo unspecified) | – | – | – | – | –
O=C(COc1ccccc1Cl)Nc1ccc2[nH]c(=O)[nH]c2c1 | – | – | – | -61 | –
COc1ccccc1NC(=O)CSc1nnc(-c2ccc(C)cc2)o1 | – | -82 | – | – | –
O=C(Nc1ccc(F)cc1)C(c1ccccc1OC(F)(F)F)N1CCN(c2cccc(C(F)(F)F)n2)CC1 (stereo unspecified) | · | · | · | -54.9 | –
